Experimental data as given in PubChem BioAssay (NCATS).
Records with an inconclusive call do not appear. Unless noted, calls follow the shape of the dose curve; as a rule, active = well fitted curve in either direction with a large enough effect (not every such curve was filed as active); inconclusive = small, poorly fitted or top-dose-only effect, or another doubt; inactive = flat fitted curve, though single readings scatter.

What was measured:
[1] = AP1 Signaling Pathway (AID 357); conditions: ME-180 AP-1-bla reporter, EGF-induced, beta-lactamase ratio, 5 h; at 17.2 µM (top of the series) unless noted;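 also: ME-180 reporter cells stimulated with EGF at its EC50 level; % is scaled to controls: 0 for no effect and ±100 for the full control effect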
In short: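 AP-1-bla ME-180 cells, Opti-MEM + 0.5% dialyzed FBS, plated overnight 37 °C. Cpd titration + EC50 EGF, 5 h 37 °C. CCF4 2.5 h RT; ex 405, em 460/530 ratio → %activity, AC50.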

[2] = NFAT Signaling Pathway (AID 444); conditions: Jurkat NFAT-bla M1, carbachol, beta-lactamase ratio, 5 h; at 17.2 µM (top of the series) unless noted;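 also: carbachol stimulus at about its EC50 of 1 µM final; % is scaled to controls: 0 for no effect and ±100 for the full control effect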
In short: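 Read-out: CCF4 FRET ratio (460 nm/530 nm) after 1 h RT dye loading, used for %activity and AC50 from titration series. Cells: Jurkat NFAT-β-lactamase/M1 line, treated with compound plus 1 uM carbachol for 5 h, 37 °C.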

[3] = Stat Signaling Pathway (AID 446); conditions: ME-180 (cervical carcinoma) SIE beta-lactamase reporter, IL-6 stimulated, 5 h; at 17.2 µM (top of the series) unless noted;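 also: ME-180 cervical cancer cells given 40 pM IL-6 alongside compound; SIE-controlled beta-lactamase reporter measured as 460/530 nm FRET emission ratio; % is scaled to controls: 0 for no effect and ±100 for the full control effect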
In short: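 Emission at 460 and 530 nm (excitation 405 nm) reports SIE-controlled beta-lactamase in ME-180 cells. Cells received compound with 40 pM IL-6 for 5 hrs at 37 C; data scaled between 300 pM IL-6 and 125 nM JAK-inhibitor controls.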

[4] = biological target: Glucocorticoid receptor (Homo sapiens) (UniProt P04150); assay: GR-GFP Redistribution (AID 450;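 active = compounds whose dose series gives a full or clear partial fitted curve of increased nuclear translocation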; also: potency is read from the fitted curve at half-maximal effect)
Sequence of Glucocorticoid receptor (Homo sapiens) (P04150 whole entry, looked up): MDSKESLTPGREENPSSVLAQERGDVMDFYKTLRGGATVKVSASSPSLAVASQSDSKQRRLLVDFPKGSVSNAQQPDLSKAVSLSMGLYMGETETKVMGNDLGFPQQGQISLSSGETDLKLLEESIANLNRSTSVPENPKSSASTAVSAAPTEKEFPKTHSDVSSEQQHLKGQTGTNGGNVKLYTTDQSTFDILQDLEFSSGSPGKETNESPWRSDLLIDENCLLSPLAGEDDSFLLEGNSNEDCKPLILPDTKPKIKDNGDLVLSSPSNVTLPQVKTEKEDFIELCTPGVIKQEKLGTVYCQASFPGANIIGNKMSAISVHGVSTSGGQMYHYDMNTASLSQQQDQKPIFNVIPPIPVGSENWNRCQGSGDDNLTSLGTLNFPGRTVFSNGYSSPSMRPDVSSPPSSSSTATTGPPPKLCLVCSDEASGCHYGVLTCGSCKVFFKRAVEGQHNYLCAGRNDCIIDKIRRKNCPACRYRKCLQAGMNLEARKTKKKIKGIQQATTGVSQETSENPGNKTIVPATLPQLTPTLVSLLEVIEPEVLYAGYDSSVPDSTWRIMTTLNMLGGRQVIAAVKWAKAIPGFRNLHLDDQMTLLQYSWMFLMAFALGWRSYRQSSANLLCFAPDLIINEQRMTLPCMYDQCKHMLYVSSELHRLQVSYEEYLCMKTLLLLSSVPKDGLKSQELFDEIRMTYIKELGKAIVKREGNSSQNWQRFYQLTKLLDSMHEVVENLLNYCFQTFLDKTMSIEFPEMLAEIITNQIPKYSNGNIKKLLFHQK

COc1ccc2nc(/N=C(\N)NC(=O)C(C)(C)C)nc(C)c2c1
inactive: activity change, negative = inhibition [1] 1.33% | activity change, negative = inhibition [2] 0.865% | activity, negative = inhibition [3] 0.61% | Potency [4] > 20.6 µM

O=C(O)c1ccc(C2CCCCC2)cn1
inactive: activity change, negative = inhibition [1] 12.7% | activity change, negative = inhibition [2] -13.3% | activity, negative = inhibition [3] 15.1% | Potency [4] > 20.6 µM

CCCCOc1ccc(CN(C)c2ncnc(N)n2)cc1
inactive: activity change, negative = inhibition [1] -9.35% | activity change, negative = inhibition [2] -11.6% | activity, negative = inhibition [3] 8.02% | Potency [4] > 20.6 µM

CCCCc1c(C)nn(-c2nnc3c4ccccc4n(C)c3n2)c1C
inactive: activity change, negative = inhibition [1] -21.4% | activity change, negative = inhibition [2] -28.4% | activity, negative = inhibition [3] -8.34% | Potency [4] > 20.6 µM

CCCC1Cc2c(sc3ncnc(N)c23)CO1 (stereo not drawn)
inactive: activity change, negative = inhibition [1] -16.4% | activity change, negative = inhibition [2] -5.16% | activity, negative = inhibition [3] -9.41% | Potency [4] > 20.6 µM

C(=N\n1cnnc1)/c1cccc(Oc2ccccc2)c1
inactive: activity change, negative = inhibition [1] -3.86% | activity change, negative = inhibition [2] -2.39% | activity, negative = inhibition [3] -17.8% | Potency [4] > 20.6 µM

C=CCc1c(C)nc(SCCC)[nH]c1=O
inactive: activity change, negative = inhibition [1] 2.81% | activity change, negative = inhibition [2] -9.46% | activity, negative = inhibition [3] -7.18% | Potency [4] > 20.6 µM

N/C(=N\S(=O)(=O)c1ccc(Cl)s1)c1ccccc1
inactive: activity change, negative = inhibition [1] -2.33% | activity change, negative = inhibition [2] -13.4% | activity, negative = inhibition [3] -9.11% | Potency [4] > 20.6 µM

CCOC(=O)c1c(C)n(C)c2ccc(OC)c(NC(=O)CN3CCN(Cc4ccccc4)CC3)c12
inactive: activity change, negative = inhibition [1] -11% | activity change, negative = inhibition [2] -8.48% | activity, negative = inhibition [3] -7.51% | Potency [4] > 20.6 µM

CCCc1nnc(SCc2ccc(OCC)cc2)n1N
inactive: activity change, negative = inhibition [1] 4.67% | activity change, negative = inhibition [2] 7.42% | activity, negative = inhibition [3] 10.4% | Potency [4] > 20.6 µM

CC(C)(C#N)C(C)(C)c1nn[nH]n1
inactive: activity change, negative = inhibition [1] 6.02% | activity change, negative = inhibition [2] 0.881% | activity, negative = inhibition [3] 8.72% | Potency [4] > 20.6 µM

Cc1ccc(C(=O)C2C(c3cccs3)NC(=O)NC2(O)C(F)(F)F)cc1 (stereo not drawn)
inactive: activity change, negative = inhibition [1] 1.39% | activity change, negative = inhibition [2] 8.36% | activity, negative = inhibition [3] 0.646% | Potency [4] > 20.6 µM

COC(=O)CN(c1nc(C)cc(OC)n1)S(=O)(=O)c1ccccc1
inactive: activity change, negative = inhibition [1] -9.15% | activity change, negative = inhibition [2] -15.3% | activity, negative = inhibition [3] 8.46% | Potency [4] > 20.6 µM

COc1ccc(-c2cn3ccsc3n2)cc1
inactive: activity change, negative = inhibition [1] 11.1% | activity change, negative = inhibition [2] 4.22% | activity, negative = inhibition [3] -5.92% | Potency [4] > 20.6 µM

CC1(C)CC(=O)C2=C(C1)N(Cc1ccco1)C(=O)C2(O)C(F)(F)F (stereo not drawn)
inactive: activity change, negative = inhibition [1] 11.1% | activity change, negative = inhibition [2] -3.91% | activity, negative = inhibition [3] -2.61% | Potency [4] > 20.6 µM

CSc1nc(N)nc(SCC(=O)OC(C)C)c1C#N
inactive: activity change, negative = inhibition [1] -15.6% | activity change, negative = inhibition [2] 6.28% | activity, negative = inhibition [3] -5.26% | Potency [4] > 20.6 µM

CC(C)(C)NC(=O)CSc1nsc(SCC(=O)NC(C)(C)C)c1C#N
inactive: activity change, negative = inhibition [1] -5.49% | activity change, negative = inhibition [2] -10.2% | activity, negative = inhibition [3] 3.19% | Potency [4] > 20.6 µM

COC(=O)/C=c1/s/c(=C(/C#N)C(=O)N2CCOCC2)n(-c2ccccc2)c1=O
inactive: activity change, negative = inhibition [1] 8.21% | activity change, negative = inhibition [2] -4.89% | activity, negative = inhibition [3] -9.79% | Potency [4] > 20.6 µM

CCN(CC)CCCN1C(=O)C(=O)/C(=C(/O)c2ccccc2)C1c1ccccn1 (stereo not drawn)
inactive: activity change, negative = inhibition [1] -0.714% | activity change, negative = inhibition [2] 5.2% | activity, negative = inhibition [3] 3.59% | Potency [4] > 20.6 µM

COc1cccc2c(=O)c(SC(F)(F)C(F)C(F)(F)F)c(C)[nH]c12 (stereo not drawn)
inactive: activity change, negative = inhibition [1] -13.4% | activity change, negative = inhibition [2] 4.93% | activity, negative = inhibition [3] 2.33% | Potency [4] > 20.6 µM

COC(=O)c1ccc(OC(=O)c2ccc(OC)c(OC)c2)c(OC)c1
inactive: activity change, negative = inhibition [1] -0.243% | activity change, negative = inhibition [2] -10.5% | activity, negative = inhibition [3] -2.16% | Potency [4] > 20.6 µM

Cc1cc(C)n(CC(=O)n2nc(C)cc2C)n1
inactive: activity change, negative = inhibition [1] 11.3% | activity change, negative = inhibition [2] -8.81% | activity, negative = inhibition [3] 8.01% | Potency [4] > 20.6 µM

COc1ccc(NC(=O)C2CSC3c4ccccc4C(=O)N23)cc1 (stereo not drawn)
inactive: activity change, negative = inhibition [1] -4.43% | activity change, negative = inhibition [2] -13% | activity, negative = inhibition [3] 4.23% | Potency [4] > 20.6 µM

CCCc1nnc(NC(=O)c2c(O)c3c([nH]c2=O)CCCC3)s1
inactive: activity change, negative = inhibition [1] -4.44% | activity change, negative = inhibition [2] -18.4% | activity, negative = inhibition [3] 12.4% | Potency [4] > 20.6 µM

O=C(NCc1cccnc1)NC(C(F)(F)F)C(F)(F)F
inactive: activity change, negative = inhibition [1] 12.5% | activity change, negative = inhibition [2] 2.52% | activity, negative = inhibition [3] 8.58% | Potency [4] > 20.6 µM

CC1CN(C2CCN(S(=O)(=O)c3ccc4ccccc4c3)CC2)CC(C)O1 (stereo not drawn)
inactive: activity change, negative = inhibition [1] -3.99% | activity change, negative = inhibition [2] -12.1% | activity, negative = inhibition [3] -8.2% | Potency [4] > 20.6 µM

Cc1nnc2n(C3CCCCC3)c(=O)c3c4c(sc3n12)COC(C)(C)C4
inactive: activity change, negative = inhibition [1] 4.48% | activity change, negative = inhibition [2] 5.64% | activity, negative = inhibition [3] 0.172% | Potency [4] > 20.6 µM

COc1ccc(/C(O)=C2/C(=O)C(=O)N(CCCN(C)C)C2c2ccco2)cc1Cl (stereo not drawn)
inactive: activity change, negative = inhibition [1] 9.29% | activity change, negative = inhibition [2] -5.99% | activity, negative = inhibition [3] 4.09% | Potency [4] > 20.6 µM

Cc1nn(CC(N)=O)c(=O)c2ccccc12
inactive: activity change, negative = inhibition [1] 11.8% | activity change, negative = inhibition [2] 0.254% | activity, negative = inhibition [3] 9.04% | Potency [4] > 20.6 µM

CC1(C)Cc2c(c(-c3ccccc3)[nH]c(=O)c2C#N)CS1
inactive: activity change, negative = inhibition [1] -0.182% | activity change, negative = inhibition [2] 2.27% | activity, negative = inhibition [3] -8.62% | Potency [4] > 20.6 µM

CN1C(=S)SC(N(O)C(=O)Nc2ccccc2)C1(C)C (stereo not drawn)
inactive: activity change, negative = inhibition [1] 1.19% | activity change, negative = inhibition [2] -13.4% | activity, negative = inhibition [3] 2.19% | Potency [4] > 20.6 µM

CCC(NC(=O)Nc1nccs1)(C(F)(F)F)C(F)(F)F
inactive: activity change, negative = inhibition [1] -2.44% | activity change, negative = inhibition [2] -12.7% | activity, negative = inhibition [3] -6.36% | Potency [4] > 20.6 µM

COc1ccc(NCc2cc3ccccc3[nH]c2=O)cc1
inactive: activity change, negative = inhibition [1] -1.34% | activity change, negative = inhibition [2] -19.9% | activity, negative = inhibition [3] 1.46% | Potency [4] > 20.6 µM

CCNc1sc(C(=O)c2cccs2)c(N)c1C#N
inactive: activity change, negative = inhibition [1] -8.55% | activity change, negative = inhibition [2] 20.9% | activity, negative = inhibition [3] -7.29% | Potency [4] > 20.6 µM

C/C(=N/n1cnnc1)c1cccnc1
inactive: activity change, negative = inhibition [1] -1.84% | activity change, negative = inhibition [2] -0.807% | activity, negative = inhibition [3] 16.1% | Potency [4] > 20.6 µM

O=C(Nc1ccccc1)c1cc(N2CCOCC2)nc2ccccc12
inactive: activity change, negative = inhibition [1] 2.4% | activity change, negative = inhibition [2] 13.1% | activity, negative = inhibition [3] 1.13% | Potency [4] > 20.6 µM

Cc1csc(SCCn2c(Br)nc3c2c(=O)[nH]c(=O)n3C)n1
inactive: activity change, negative = inhibition [1] 1.52% | activity change, negative = inhibition [2] 4.32% | activity, negative = inhibition [3] 1.99% | Potency [4] > 20.6 µM
